SENP8 block-1 = SENP8 protease inhibitors, primary screen, biochemical, luminescence. Sentrin-specific protease 8 (Homo sapiens), Q96LD8. purified SENP8, Z-RLRGG-aminoluciferin cleavage. inhibition, % at 10 µM. hit rate 1.2% among 330,000. AID 2540, 2010; in the data active = inhibition above about 50%
Target sequence (Q96LD8 whole entry, looked up): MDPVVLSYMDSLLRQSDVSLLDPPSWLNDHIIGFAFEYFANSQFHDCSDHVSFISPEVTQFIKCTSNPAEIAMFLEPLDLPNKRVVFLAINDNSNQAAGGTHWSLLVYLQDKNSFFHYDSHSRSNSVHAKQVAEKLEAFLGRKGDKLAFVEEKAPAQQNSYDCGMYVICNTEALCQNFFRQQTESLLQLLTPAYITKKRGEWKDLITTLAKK
SENP6 inh = SENP6 protease inhibitors, primary screen, biochemical, luminescence, uHTS; Sentrin-specific protease 6 (Homo sapiens), Q9GZR1; Recombinant SENP6 catalytic domain, aminoluciferin luminescence; inhibition, % at 10 µM; hit rate 1.8% among 330,000;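 active = inhibition above about 50% at the single tested dose, limit read from the data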;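 also: plate controls were DMSO wells with enzyme for no effect and DMSO wells lacking enzyme for full effect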
AHR activator = AHR activators, primary screen, cell-based, luminescence, luciferase reporter, human | Aryl hydrocarbon receptor (Homo sapiens), P35869 | AHR-responsive luciferase reporter cells | activation, % at 5 µM | hit rate 2.5% among 320,000 | AID 2796, 2010; in the data active = activation above about 47%;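 also: 0% = vehicle wells and 100% = reference agonist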
EBI2 antag = EBI2 receptor antagonists, beta-arrestin recruitment, primary screen, cell-based, luminescence, 7a,25-OHC stimulation, uHTS; G-protein coupled receptor 183 (Homo sapiens), P32249; 7a,25-OHC stimulated; inhibition, % at 5 µM; hit rate 0.81% among 360,000; AID 651636, 2012; in the data active = inhibition above about 38%;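 also: enzyme fragment complementation signal reports receptor beta-arrestin coupling in cells; 0% = agonist plus DMSO wells and 100% = wells without agonist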
SENP8 block-2 = human SENP8 protease inhibitors, primary screen, biochemical, fluorescence, Nedd8 protein substrate, uHTS. Sentrin-specific protease 8 (Homo sapiens), Q96LD8. hit rate 0.64% among 360,000. recombinant SENP8. inhibition, % at 20 µM. AID 602440, 2012; in the data active = inhibition mostly above about 40%, no sharp cut-off; inactive = mostly below about 27%
SENP7 block = SENP7 protease inhibitors, primary screen, biochemical, luminescence, uHTS. recombinant SENP7, Z-RLRGG-aminoluciferin luminescence, 40 min. Sentrin-specific protease 7 (Homo sapiens), Q9BQF6. AID 434973, 2010. hit rate 1.5% among 330,000. inhibition, % at 5 µM;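 active = inhibition above about 50% at the single test dose, limit read from the data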;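 also: plate controls were DMSO with enzyme for no effect and no enzyme buffer wells for full effect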
Target sequence (Q9BQF6 706-1050 limits assumed): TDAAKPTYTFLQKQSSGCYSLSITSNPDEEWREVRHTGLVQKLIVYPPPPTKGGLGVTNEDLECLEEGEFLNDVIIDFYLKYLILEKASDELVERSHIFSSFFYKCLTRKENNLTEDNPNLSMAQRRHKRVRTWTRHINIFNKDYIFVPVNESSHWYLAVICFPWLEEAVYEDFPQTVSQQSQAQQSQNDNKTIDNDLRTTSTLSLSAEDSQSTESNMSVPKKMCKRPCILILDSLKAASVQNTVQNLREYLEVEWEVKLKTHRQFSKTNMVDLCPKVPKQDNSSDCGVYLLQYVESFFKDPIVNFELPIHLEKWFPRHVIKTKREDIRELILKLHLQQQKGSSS
The depositor's hits bear a star; . = no result shown. Only some compounds are listed: those with a hit (about 5% of all), similar ones and a draw of the others.

SMILES	SENP8 block-1	SENP6 inh	AHR activator	EBI2 antag	SENP8 block-2	SENP7 block
COc1ccccc1C1CC(c2ccc(Br)cc2)=NN1C(=O)c1cccnc1 (stereo unspecified)	-6	-2	63*	23	-6	8
O=C(NCc1ccccn1)C1CCCN(S(=O)(=O)c2cc(Cl)ccc2Cl)C1 (stereo unspecified)	.	.	.	-5	43*	.
O=C(/C=C/c1ccc2c(c1)OCO2)N1CCOCC1	-7	-10	55*	8	-290	1
CCc1ccc(NC(=S)NCc2cccnc2)cc1	-4	1	6	1	6	-4
Cc1ccc(Oc2ccc(C=O)cn2)cc1	-2	-14	1	16	3	3
Cc1ccc(-n2nc(C)c(/C=N/NC(=O)c3cccnc3)c2Cl)cc1	4	-1	47*	-12	7	1
COc1ccc(NC(=O)CCCN2C(=O)CCC2=O)cc1Cl	2	0	1	1	4	2
COc1cc2c(cc1NC(=O)CSc1cccc[n+]1[O-])oc1ccccc12	3	16	80*	-4	9	6
CSc1ccc(S(=O)(=O)NCC(=O)OCC(=O)N(Cc2ccccc2)C(C)C)cc1[N+](=O)[O-]	-11	-20	5	13	0	12
Cn1nc([N+](=O)[O-])c(C(C#N)c2nc3ccccc3n2C)c(Cl)c1=O (stereo unspecified)	-6	-20	74*	17	-166	-9
O=C(O)Cc1sc(N/N=C\c2ccccc2)nc1-c1ccccc1	20	28	75*	4	-161	-3
O=c1c2oc3ccccc3c2[nH]c(=S)n1-c1ccc(F)cc1	3	-2	57*	-11	4	-2
O=C(COc1ccccc1/C=C1\SC(=O)NC1=O)Nc1ccccc1	-4	-12	57*	-20	-22	10
CN(C)C(=O)CSc1nnc2sc3ccccc3n12	-7	-3	57*	-6	15	4
COc1cc(NS(=O)(=O)c2ccc(NC(=O)c3cccnc3)cc2)ncn1	-6	-7	-2	-1	18	6
O=C(/C=C/c1ccc2c(c1)OCO2)NCCS(=O)(=O)N1CCN(c2ccccc2)CC1	.	.	.	8	-188	.
O=C1C(=O)N(C/C=C/c2ccccc2)c2ccccc21	1	13	2	9	17	4
CC(=O)Oc1ccc(/C=C2/C(=O)N(c3ccccc3)N=C2C)cc1	4	14	5	1	45*	36
CC1CCc2c(sc3ncnc(NCc4cccnc4)c23)C1 (stereo unspecified)	2	2	34	4	-1	11
O=C(/C=C/[C@H]1O[C@@H](n2cnc3c(NC(=O)c4ccccc4)ncnc32)[C@H](O)[C@@H]1O)NCc1ccco1	.	.	.	1	10	.
Cc1ccc(NC(=O)CN(C)C(=O)COc2ccccc2-c2ccccc2)cc1	0	-1	3	3	14	10
O=[N+]([O-])c1ccc(S(=O)(=O)N(CCCN2CCOCC2)Cc2cccs2)cc1	3	25	-2	-7	10	2
O=C(CCCN1C(=O)/C(=C/c2ccccc2Cl)SC1=S)NNC(=O)c1ccccc1	-7	-36	-7	42*	10	-5
CNC(=O)NNC(=O)c1csc(Cc2c(Cl)sc3ccc(Cl)cc23)n1	-7	-6	47*	8	15	2
COc1ccc([N+](=O)[O-])cc1C(=O)C(=O)c1ccccc1	-12	-11	2	5	44*	-15
SMILES	SENP8 block-1	SENP6 inh	AHR activator	EBI2 antag	SENP8 block-2	SENP7 block
CN(C)c1ccccc1-c1cc(NC=O)c2ncc(-c3cccc(C(F)(F)F)c3)n2c1	.	.	.	7	-334	.
C[C@H](NC(=O)c1[nH]cnc1C(=O)Nc1ccccc1F)c1ccccc1	.	.	.	-43	9	.
CCC(CC)N=C1NS(=O)(=O)c2cc([N+](=O)[O-])ccc21	-6	0	-2	-4	23	-5
O=C(Nc1ccccc1)Nc1cccc(Cl)c1Cl	30	74*	39	-5	17	55*
CCc1ccccc1NC(=O)CNC(=O)CCNC(=O)Nc1ccccc1	4	7	0	-1	8	-12
OCCCNc1ncnc2sc(-c3ccccc3)cc12	0	-33	22	1	-412	1
COc1cc(COc2ccc3c(C)c(CC(=O)O)c(=O)oc3c2C)cc(OC)c1OC	-3	-7	0	1	-232	-7
COc1ccc(-c2nc(-c3ccc(O)cc3O)cs2)cc1OC	.	.	.	-1	-51	.
Cc1ccc(C)c(N2CCN(CCCc3ccccc3)CC2)c1	-10	-22	.	4	27	-3
O=c1[nH]c(S)nc2sc3c(c12)CCCC3	-1	2	5	-4	-34	-5
CCc1cc2c(=O)[nH]c(-c3ccccn3)nc2s1	-10	-6	5	50*	-218	-6
COc1ccc(C(N)=O)cc1NC(=O)c1cccc(F)c1	-12	-12	61*	2	26	-6
CN(C)C(=O)c1nc2ccccc2s1	1	-18	10	-5	13	14
O=C(Nc1ccc(Cl)cn1)c1ccc2ccccc2n1	-8	-15	37	-3	16	35
Cc1[nH]n(-c2ccccc2)c(=O)c1N=Nc1ccc(F)cc1	6	-3	65*	9	38	6
O=C(O)c1cc([N+](=O)[O-])ccc1NCc1cccnc1	12	1	0	7	15	-3
CC(=O)Nc1ccc(S(=O)(=O)N2CCSC2c2ccccc2Cl)cc1 (stereo unspecified)	-4	-7	5	2	8	-9
COc1ccc(CC(N)c2csc(NC(=O)c3cc(C(C)(C)C)oc3C)n2)cc1 (stereo unspecified)	.	.	.	3	9	.
CN(Cc1ccc(Cl)cc1)C(=O)CNC(=O)C12CC3CC(CC(C3)C1)C2	-3	0	1	5	11	-7
CC(=O)Nc1ccc2ccccc2c1	10	3	3	-4	6	3
COc1cc(OC)c(C(=O)/C=C/c2ccccc2)c(O)c1O	-9	-9	0	0	45*	0
O=C(CNC(=O)c1ccccc1C(F)(F)F)N/N=C/c1cccs1	6	0	1	0	9	-3
O=C1c2ccccc2CCC12N=NCC2c1ccc(Cl)cc1 (stereo unspecified)	-3	5	13	-3	-14	3
CCOc1cc(C(=O)N=c2sccn2C)cc(Br)c1OC	5	-14	55*	9	-198	-3
COc1ccc(C(N)=O)c(OCC(=O)Nc2cc(C)on2)c1	7	1	7	-1	11	3
